The nature of assay [1]: BSK_3C_VCAM1: BioMAP Diversity Plus: 3C Assay for Vascular cell adhesion molecule 1 (VCAM1) Biomarker Activity (AID 2282999; active means hit-call score of the fitted dose curve at least 0.9, where 1 is the maximum; inactive means score below 0.9). The conditions noted are these: BioMAP 3C HUVEC, VCAM1 ELISA, cytokine-stimulated; actives raise or lower the signal. Put shortly: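 Human umbilical vein endothelial cells (3C system), biomarker read by ELISA 24 h after dosing; bidirectional fit against DMSO baseline. Cytotoxicity tracked by SRB total-protein staining in parallel cultures at biomarker time.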
On the technique in general: ELISA stands for enzyme-linked immunosorbent assay.

Assay [2] is described as follows: BSK_4H_Eotaxin3: BioMAP Diversity Plus: 4H Assay for Eotaxin 3 Biomarker Activity (AID 2283000; active means hit-call score of the fitted dose curve at least 0.9, where 1 is the maximum; inactive means score below 0.9;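 further: CCL26 protein level quantified by ELISA in parallel with SRB cytotoxicity check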). The following applies: primary human endothelial cells (HUVEC); actives raise or lower the signal. In short, it runs like this: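 ELISA quantitation of CCL26 (Eotaxin-3) protein from chemically dosed human vascular endothelial cells at 24 h; increases and decreases both scored relative to DMSO-treated baseline.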

The target of assay [3] is human Peroxisome Proliferator-activated Receptor alpha (PPARa), PPARA (gene 5465) (UniProt Q07869). The assay is described as follows: ATG_PPARa_TRANS: Attagene TRANS-FACTORIAL HepG2 Assay for human Peroxisome Proliferator-activated Receptor alpha (PPARa) (AID 2283001). In short, it runs like this:
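HepG2 cells transiently transfected with multiplexed GAL4-UAS reporters driven by exogenous chimeric NR-Gal4 proteins; reporter mRNA measured after 24 h dosing. Read-out by RT-PCR, 6-FAM labelling, HpaI digestion and capillary electrophoresis; gain of signal versus DMSO.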

Assay [4] has as its target human Peroxisome Proliferator-activated Receptor delta (PPARd), PPARD (gene 5467) (UniProt Q03181). The assay is described as follows: ATG_PPARd_TRANS: Attagene TRANS-FACTORIAL HepG2 Assay for human Peroxisome Proliferator-activated Receptor delta (PPARd) (AID 2283002). In short, it runs like this: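 Fluorescence from capillary electrophoresis of labelled RT-PCR reporter fragments gives the signal; DMSO sets baseline. Cells: HepG2 transiently carrying GAL4-UAS reporter units plus chimeric nuclear receptor-Gal4 proteins, exposed to chemicals for 24 h.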

Read-out in assay [5]: Intercellular Adhesion Molecule 1 (ICAM1), ICAM1 (gene 3383)
The assay is described as follows: BSK_3C_ICAM1: BioMAP Diversity Plus: 3C Assay for Intercellular Adhesion Molecule 1 (ICAM1) Biomarker Activity (AID 2283003; active means hit-call score of the fitted dose curve at least 0.9, where 1 is the maximum; inactive means score below 0.9). The following applies: primary human endothelial cells (HUVEC); actives raise or lower the signal. Put shortly:
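ICAM-1 levels measured by ELISA after HUVEC cultures in the 3C system had been dosed for 24 h. Gain or loss of signal relative to DMSO was fitted in both directions.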

Assay [6] addresses human Retinoic Acid Receptor beta (RARb), RARB (gene 5915) (UniProt P10826). The assay is described as follows: ATG_RARb_TRANS: Attagene TRANS-FACTORIAL HepG2 Assay for human Retinoic Acid Receptor beta (AID 2283004). In short, it runs like this:
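Fluorescent capillary-electrophoresis detection of GAL4-UAS reporter mRNA defines the endpoint, with induction over DMSO-treated wells scored as activity. Transiently transfected human hepatoma HepG2 cells expressing exogenous NR–Gal4 proteins are exposed to test chemicals for 24 h.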

Assay [7] deals with Retinoic acid receptor alpha (Homo sapiens) (UniProt P10276). Kind of assay: ATG_RARa_TRANS: Attagene TRANS-FACTORIAL HepG2 Assay for human Retinoic Acid Receptor alpha (RARa) (AID 2283005). In short, it runs like this:
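HepG2 transiently transfected with multiplex GAL4-UAS reporter units including a human RARa–GAL4 chimera; 24 h compound exposure. Reporter mRNA quantified by RT-PCR, 6-FAM labeling and capillary electrophoresis; gain of signal versus DMSO.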

The nature of assay [8]: BSK_3C_Proliferation: Cell Proliferation Assessment in the BioMAP Diversity Plus: 3C Assay (AID 2283006; active means hit-call score of the fitted dose curve at least 0.9, where 1 is the maximum; inactive means score below 0.9;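 on AC50: potency may reflect either rise or fall in cell number versus DMSO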). The conditions noted are these: primary human endothelial cells (HUVEC). In short, it runs like this:
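Read-out is total protein by SRB absorbance at 560 nm, taken as a proxy for relative cell number. Primary human umbilical vein endothelium cultured below confluence was dosed for 48 h, TCA-fixed and SRB-stained; curves were fitted bidirectionally versus DMSO.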

In assay [9] the target is Peroxisome proliferator-activated receptor gamma (Homo sapiens) (UniProt P37231). The assay is described as follows: ATG_PPARg_TRANS: Attagene TRANS-FACTORIAL HepG2 Assay for human Peroxisome Proliferator-activated Receptor-gamma (PPARg) (AID 2283007). In short, it runs like this: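 Liver-derived HepG2 cells expressing an exogenous NR-Gal4 chimera alongside GAL4-UAS reporter genes; 24 h exposure. Fluorescence of reporter RT-PCR products, separated by capillary electrophoresis, gives mRNA induction relative to DMSO.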

Assay [10] has as its target Nuclear receptor subfamily 1 group I member 2 (Homo sapiens) (UniProt O75469). The assay is described as follows: ATG_PXR_TRANS: Attagene TRANS-FACTORIAL HepG2 Assay for human Pregnane X Receptor (PXR) (AID 2283008). Put shortly: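 Read-out is fluorescence of labelled reporter cDNA fragments separated by capillary electrophoresis after RT-PCR and HpaI digestion. Source: HepG2 cells carrying PXR-GAL4/UAS reporter constructs, treated 24 h; activity fitted upward relative to DMSO.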

The target of assay [11] is human Retinoic Acid Receptor gamma (RARg), RARG (gene 5916) (UniProt P13631). Kind of assay: ATG_RARg_TRANS: Attagene TRANS-FACTORIAL HepG2 Assay for human Retinoic Acid Receptor gamma (RARg) (AID 2283009). Put shortly:
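Transient transfection of HepG2 with multi-reporter constructs, then 24 h chemical treatment. Total RNA isolated, reverse-transcribed, PCR-amplified, fluorescently labelled and resolved by capillary electrophoresis; activity scored as mRNA induction versus DMSO.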

The target in assay [12] is human RAR-related Orphan Receptor gamma (RORg), RORC (gene 6097) (UniProt P51449). The assay is described as follows: ATG_RORg_TRANS: Attagene TRANS-FACTORIAL HepG2 Assay for human RAR-related Orphan Receptor gamma (RORg) (AID 2283011). Put shortly:
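Chimeric RORg-Gal4 transactivation in transfected HepG2; 24 h exposure; RT-PCR/capillary electrophoresis readout of reporter mRNA, DMSO baseline.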

Assay [13] addresses human Retinoid X Receptor beta (RXRb), RXRB (gene 6257) (UniProt P28702). Kind of assay: ATG_RXRb_TRANS: Attagene TRANS-FACTORIAL HepG2 Assay for human Retinoid X Receptor beta (RXRb) (AID 2283013). Put shortly:
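Transfect HepG2 with GAL4-UAS multi-reporter constructs (chimeric NR-Gal4, TRANS format); dose compound 24 h; isolate RNA, RT-PCR, FAM primer extension, HpaI digest; quantify by capillary electrophoresis; positive direction vs DMSO.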

Assay [14] has as its target human Thyroid Receptor alpha (THRa1), THRA (gene 7067) (UniProt P10827). Kind of assay: ATG_THRa1_TRANS: Attagene TRANS-FACTORIAL HepG2 Assay for human Thyroid Receptor alpha (THRa1) (AID 2283014). Put shortly: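 Measured here is mRNA from a GAL4-UAS reporter in transfected HepG2 cells carrying a Gal4-fused receptor, 24 h post-dose. DMSO served as negative control and baseline.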

Read-out in assay [15]: E-selectin (Homo sapiens) (UniProt P16581)
The assay is described as follows: BSK_3C_Eselectin: BioMAP Diversity Plus: 3C Assay for Eselectin Biomarker Activity (AID 2283015; active means hit-call score of the fitted dose curve at least 0.9, where 1 is the maximum; inactive means score below 0.9;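 on outcome: cell surface E-selectin protein quantified by ELISA 24 h after dosing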). The conditions noted are these: primary human endothelial cells (HUVEC); actives raise or lower the signal. In short, it runs like this:
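Endpoint derived by bidirectional fitting against DMSO vehicle; signal is ELISA-detected E-selectin from primary HUVEC at 24 h post-dosing, with parallel SRB staining (0.1% SRB, 560 nm) flagging cytotoxicity.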

Read-out in assay [16]: Interleukin-1 alpha (IL1a), IL1A (gene 3552)
Kind of assay: BSK_BE3C_IL1a: BioMAP Diversity Plus: BE3C Assay for Interleukin-1 alpha (IL1a) Biomarker Activity (AID 2283016; active means hit-call score of the fitted dose curve at least 0.9, where 1 is the maximum; inactive means score below 0.9). The following applies: primary human bronchial epithelial cells; actives raise or lower the signal. In short, it runs like this: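 BE3C primary human bronchial epithelium; cpd 24 h; IL-1a by ELISA; bidirectional fit vs DMSO; parallel SRB (0.1% SRB, 10% TCA fix, 560 nm) for cytotoxicity.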

Read-out in assay [17]: Monocyte Chemoattractant Protein-1 (MCP1), CCL2 (gene 6347)
Kind of assay: BSK_3C_MCP1: BioMAP Diversity Plus: 3C Assay for Monocyte Chemoattractant Protein-1 (MCP1) Biomarker Activity (AID 2283017; active means hit-call score of the fitted dose curve at least 0.9, where 1 is the maximum; inactive means score below 0.9). The following applies: primary human endothelial cells (HUVEC); actives raise or lower the signal. Put shortly:
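Using human vascular primary endothelium, researchers measured MCP-1 by ELISA 24 h after treatment, with DMSO serving as negative control for bidirectional fitting.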

Read-out in assay [18]: Monocyte Chemoattractant Protein-1 (MCP1), CCL2 (gene 6347)
Kind of assay: BSK_4H_MCP1: BioMAP Diversity Plus: 4H Assay for Monocyte Chemoattractant Protein-1 (MCP1) Biomarker Activity (AID 2283018; active means hit-call score of the fitted dose curve at least 0.9, where 1 is the maximum; inactive means score below 0.9). The conditions noted are these: primary human endothelial cells (HUVEC); actives raise or lower the signal. In short, it runs like this: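 ELISA read-out of MCP-1 from human vascular endothelial primary cells taken at 24 hours after compound exposure. Activity was fitted in both directions relative to DMSO, which served as negative control.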

Assay [19] addresses human RAR-related Orphan Receptor beta (RORb), RORB (gene 6096) (UniProt Q92753). The assay is described as follows: ATG_RORb_TRANS: Attagene TRANS-FACTORIAL HepG2 Assay for human RAR-related Orphan Receptor beta (RORb) (AID 2283010). In short, it runs like this:
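Readout is reporter-gene mRNA induction, detected as fluorescence after RT-PCR and capillary electrophoresis, fitted for gain of signal against DMSO controls. Transiently transfected HepG2 liver cells carrying GAL4-UAS reporter constructs were treated for 24 hours.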

The target of assay [20] is Retinoic acid receptor RXR-alpha (Homo sapiens) (UniProt P19793). Kind of assay: ATG_RXRa_TRANS: Attagene TRANS-FACTORIAL HepG2 Assay for human Retinoid X Receptor alpha (RXRa) (AID 2283012). In short, it runs like this:
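Transient transfection of human HepG2 with multiple GAL4-UAS reporter constructs; 24 h compound exposure; total RNA isolated, reverse-transcribed, PCR-amplified, 6-FAM labelled, HpaI-cut, resolved by capillary electrophoresis. Positive-direction fit versus DMSO.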

The structures appear in SMILES notation. Records with an inconclusive call do not appear. Activity calls are given as the source filed them. How the source made its calls, unless noted: active means hit-call score of the fitted dose curve at least 0.9, where 1 is the maximum; inconclusive means response in the unintended direction; inactive means score below 0.9.

Retinoic acid receptor alpha (Homo sapiens), sequence (P10276 whole entry, looked up, the tested form may be a part): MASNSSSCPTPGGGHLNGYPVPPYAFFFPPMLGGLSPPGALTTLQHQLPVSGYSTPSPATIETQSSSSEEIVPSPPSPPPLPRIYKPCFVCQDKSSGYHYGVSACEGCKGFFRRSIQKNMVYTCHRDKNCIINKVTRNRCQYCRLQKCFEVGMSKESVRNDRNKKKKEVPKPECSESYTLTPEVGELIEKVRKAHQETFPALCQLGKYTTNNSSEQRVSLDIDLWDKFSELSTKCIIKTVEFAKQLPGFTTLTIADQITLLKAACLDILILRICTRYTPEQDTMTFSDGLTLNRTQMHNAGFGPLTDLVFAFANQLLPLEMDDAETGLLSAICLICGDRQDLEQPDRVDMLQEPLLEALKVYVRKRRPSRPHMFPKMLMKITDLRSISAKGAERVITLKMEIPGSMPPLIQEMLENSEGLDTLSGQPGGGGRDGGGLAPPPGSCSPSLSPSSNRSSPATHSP
human Peroxisome Proliferator-activated Receptor alpha (PPARa), PPARA (gene 5465), sequence (Q07869 whole entry, looked up, the tested form may be a part): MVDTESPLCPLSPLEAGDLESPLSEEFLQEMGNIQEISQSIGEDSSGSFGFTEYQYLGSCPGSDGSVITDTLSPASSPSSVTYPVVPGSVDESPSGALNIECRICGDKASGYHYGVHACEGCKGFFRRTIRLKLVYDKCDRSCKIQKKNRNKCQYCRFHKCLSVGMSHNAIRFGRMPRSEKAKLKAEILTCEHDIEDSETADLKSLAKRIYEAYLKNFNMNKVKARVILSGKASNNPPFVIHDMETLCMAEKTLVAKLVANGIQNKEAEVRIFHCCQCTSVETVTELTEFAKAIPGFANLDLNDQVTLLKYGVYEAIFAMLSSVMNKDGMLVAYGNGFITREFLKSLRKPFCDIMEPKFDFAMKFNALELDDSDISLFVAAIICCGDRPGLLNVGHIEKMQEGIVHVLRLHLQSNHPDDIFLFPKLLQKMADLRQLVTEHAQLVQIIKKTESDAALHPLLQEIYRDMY
human Peroxisome Proliferator-activated Receptor delta (PPARd), PPARD (gene 5467), sequence (Q03181 whole entry, looked up, the tested form may be a part): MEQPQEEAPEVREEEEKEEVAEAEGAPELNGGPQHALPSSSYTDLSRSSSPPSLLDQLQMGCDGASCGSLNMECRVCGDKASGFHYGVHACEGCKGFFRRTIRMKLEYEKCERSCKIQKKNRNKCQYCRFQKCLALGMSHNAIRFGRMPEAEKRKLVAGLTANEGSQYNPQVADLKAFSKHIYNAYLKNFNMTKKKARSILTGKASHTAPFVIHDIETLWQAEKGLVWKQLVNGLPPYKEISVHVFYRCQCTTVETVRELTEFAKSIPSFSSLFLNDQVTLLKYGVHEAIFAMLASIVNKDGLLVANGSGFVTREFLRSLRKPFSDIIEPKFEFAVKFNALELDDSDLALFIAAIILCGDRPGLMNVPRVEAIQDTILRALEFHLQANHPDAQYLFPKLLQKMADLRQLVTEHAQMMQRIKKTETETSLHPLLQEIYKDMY
E-selectin (Homo sapiens), sequence (P16581 whole entry, looked up): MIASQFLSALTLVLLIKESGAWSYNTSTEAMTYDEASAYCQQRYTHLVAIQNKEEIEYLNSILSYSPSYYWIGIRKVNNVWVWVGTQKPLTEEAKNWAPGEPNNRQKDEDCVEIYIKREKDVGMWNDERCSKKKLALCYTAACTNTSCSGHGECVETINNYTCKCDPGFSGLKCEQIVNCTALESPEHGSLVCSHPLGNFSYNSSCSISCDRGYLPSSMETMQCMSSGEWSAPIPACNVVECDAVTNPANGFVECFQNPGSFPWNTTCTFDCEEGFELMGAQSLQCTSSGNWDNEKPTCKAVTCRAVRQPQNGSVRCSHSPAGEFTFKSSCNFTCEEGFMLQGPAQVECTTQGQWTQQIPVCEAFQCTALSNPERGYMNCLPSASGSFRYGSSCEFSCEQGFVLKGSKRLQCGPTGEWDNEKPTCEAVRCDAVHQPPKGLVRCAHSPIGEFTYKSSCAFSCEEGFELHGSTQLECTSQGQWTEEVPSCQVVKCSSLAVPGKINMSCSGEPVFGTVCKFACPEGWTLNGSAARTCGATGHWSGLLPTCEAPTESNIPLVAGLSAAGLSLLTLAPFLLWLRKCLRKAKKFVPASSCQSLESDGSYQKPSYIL
human Retinoid X Receptor beta (RXRb), RXRB (gene 6257), sequence (P28702 whole entry, looked up, the tested form may be a part): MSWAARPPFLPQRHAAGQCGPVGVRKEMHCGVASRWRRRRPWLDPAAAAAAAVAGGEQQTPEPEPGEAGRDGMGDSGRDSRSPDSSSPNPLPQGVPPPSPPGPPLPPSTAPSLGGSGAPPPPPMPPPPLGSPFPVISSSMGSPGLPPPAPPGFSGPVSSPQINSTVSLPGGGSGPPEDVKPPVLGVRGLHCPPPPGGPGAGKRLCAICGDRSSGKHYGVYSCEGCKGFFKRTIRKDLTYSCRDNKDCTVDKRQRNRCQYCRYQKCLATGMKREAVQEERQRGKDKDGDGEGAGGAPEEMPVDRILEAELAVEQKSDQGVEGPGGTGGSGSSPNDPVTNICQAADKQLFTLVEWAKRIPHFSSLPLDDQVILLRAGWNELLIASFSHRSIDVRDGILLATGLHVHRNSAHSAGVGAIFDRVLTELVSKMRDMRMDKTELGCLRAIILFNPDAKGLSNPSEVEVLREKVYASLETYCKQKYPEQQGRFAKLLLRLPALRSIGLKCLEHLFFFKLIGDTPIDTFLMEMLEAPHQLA
Nuclear receptor subfamily 1 group I member 2 (Homo sapiens), sequence (O75469 whole entry, looked up, the tested form may be a part): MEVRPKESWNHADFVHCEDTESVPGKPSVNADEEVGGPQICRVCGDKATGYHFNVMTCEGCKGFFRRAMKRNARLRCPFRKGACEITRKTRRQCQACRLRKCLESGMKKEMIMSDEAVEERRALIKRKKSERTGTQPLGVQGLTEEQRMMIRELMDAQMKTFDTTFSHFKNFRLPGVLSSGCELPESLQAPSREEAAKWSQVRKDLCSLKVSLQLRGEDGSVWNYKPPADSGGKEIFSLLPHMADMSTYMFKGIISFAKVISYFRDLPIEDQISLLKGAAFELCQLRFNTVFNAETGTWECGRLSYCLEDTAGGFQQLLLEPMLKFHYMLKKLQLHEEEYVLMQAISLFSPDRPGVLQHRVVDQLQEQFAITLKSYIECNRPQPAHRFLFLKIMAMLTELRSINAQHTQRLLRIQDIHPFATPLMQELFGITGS
Peroxisome proliferator-activated receptor gamma (Homo sapiens), sequence (P37231 whole entry, looked up, the tested form may be a part): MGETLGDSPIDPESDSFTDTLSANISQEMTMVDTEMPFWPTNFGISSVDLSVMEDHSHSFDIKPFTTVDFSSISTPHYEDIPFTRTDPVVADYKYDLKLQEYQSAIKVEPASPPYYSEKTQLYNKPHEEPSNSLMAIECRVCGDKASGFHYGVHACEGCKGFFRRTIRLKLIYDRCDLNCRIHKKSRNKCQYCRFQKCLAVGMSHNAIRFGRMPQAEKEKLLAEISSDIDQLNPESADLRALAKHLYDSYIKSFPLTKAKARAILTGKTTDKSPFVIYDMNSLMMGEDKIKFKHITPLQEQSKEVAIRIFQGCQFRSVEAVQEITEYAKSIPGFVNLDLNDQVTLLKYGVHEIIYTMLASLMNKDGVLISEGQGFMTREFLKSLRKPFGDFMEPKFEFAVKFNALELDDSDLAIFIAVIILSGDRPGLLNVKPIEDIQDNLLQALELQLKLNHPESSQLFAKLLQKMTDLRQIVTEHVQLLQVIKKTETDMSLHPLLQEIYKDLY
Retinoic acid receptor RXR-alpha (Homo sapiens), sequence (P19793 whole entry, looked up, the tested form may be a part): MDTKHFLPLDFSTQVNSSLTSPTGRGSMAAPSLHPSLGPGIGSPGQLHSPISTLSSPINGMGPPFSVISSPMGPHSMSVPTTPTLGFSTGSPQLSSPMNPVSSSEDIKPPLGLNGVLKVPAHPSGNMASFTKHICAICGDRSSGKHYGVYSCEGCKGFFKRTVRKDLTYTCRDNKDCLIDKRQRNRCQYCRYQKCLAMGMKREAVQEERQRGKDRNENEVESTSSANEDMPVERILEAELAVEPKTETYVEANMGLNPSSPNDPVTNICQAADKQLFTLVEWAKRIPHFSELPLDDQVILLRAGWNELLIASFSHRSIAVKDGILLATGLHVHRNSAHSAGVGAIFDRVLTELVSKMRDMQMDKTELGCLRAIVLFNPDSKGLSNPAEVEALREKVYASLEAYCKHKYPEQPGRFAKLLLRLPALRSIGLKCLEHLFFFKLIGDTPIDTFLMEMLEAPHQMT
human RAR-related Orphan Receptor beta (RORb), RORB (gene 6096), sequence (Q92753 whole entry, looked up, the tested form may be a part): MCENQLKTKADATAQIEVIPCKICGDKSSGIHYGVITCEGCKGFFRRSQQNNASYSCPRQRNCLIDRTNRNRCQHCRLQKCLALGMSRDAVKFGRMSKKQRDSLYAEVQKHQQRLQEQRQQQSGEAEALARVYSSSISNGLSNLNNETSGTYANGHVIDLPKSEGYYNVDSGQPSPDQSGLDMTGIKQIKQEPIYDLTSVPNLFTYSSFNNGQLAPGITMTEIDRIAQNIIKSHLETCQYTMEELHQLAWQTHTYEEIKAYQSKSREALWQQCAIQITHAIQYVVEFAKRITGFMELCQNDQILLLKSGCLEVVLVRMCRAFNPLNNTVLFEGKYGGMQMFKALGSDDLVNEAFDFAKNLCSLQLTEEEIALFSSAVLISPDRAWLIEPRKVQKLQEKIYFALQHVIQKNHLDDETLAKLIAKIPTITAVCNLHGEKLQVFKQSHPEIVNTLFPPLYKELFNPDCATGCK
human Thyroid Receptor alpha (THRa1), THRA (gene 7067), sequence (P10827 whole entry, looked up, the tested form may be a part): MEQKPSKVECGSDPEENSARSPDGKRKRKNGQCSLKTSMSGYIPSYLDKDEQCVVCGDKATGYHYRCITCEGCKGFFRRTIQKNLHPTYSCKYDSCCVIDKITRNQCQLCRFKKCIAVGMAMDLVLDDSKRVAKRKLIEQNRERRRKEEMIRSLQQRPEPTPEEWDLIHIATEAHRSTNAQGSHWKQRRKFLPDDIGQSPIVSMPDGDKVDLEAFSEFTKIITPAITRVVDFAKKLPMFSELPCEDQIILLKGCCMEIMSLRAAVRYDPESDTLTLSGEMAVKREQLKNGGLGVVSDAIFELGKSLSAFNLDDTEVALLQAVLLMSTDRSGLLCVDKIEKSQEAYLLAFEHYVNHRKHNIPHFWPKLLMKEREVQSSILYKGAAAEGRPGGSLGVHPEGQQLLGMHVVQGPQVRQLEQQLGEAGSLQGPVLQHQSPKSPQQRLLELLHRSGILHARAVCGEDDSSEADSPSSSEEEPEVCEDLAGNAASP

`CCN(CC)c1nc(C)cc(OP(=S)(OC)OC)n1`: the result in [1], in [2], in assay [3], in assay [4], in assay [5] and in assay [6] was inactive. Besides, the call in assay [7], in [11], in assay [12], in [14], in [15] and in [16] was inactive. Besides, the outcome in assay [17] and in [18] was inactive. The AC50 in [8] is 28.7 µM (active); in assay [9], 46.1 µM (active); in assay [10], 13.8 µM (active); in assay [13], 33.7 µM (active).
`N#CN=C1SCCN1Cc1ccc(Cl)nc1`: the result in assay [1], in [2], in assay [3], in assay [4], in [5] and in assay [7] was inactive. Moreover, the result in assay [8], in assay [9], in [10], in assay [19], in assay [20] and in assay [13] was inactive. Also, the result in assay [15], in assay [16], in assay [17] and in [18] was inactive.
Take `Cn1c(-c2ccccc2)cc(-c2ccccc2)[n+]1C`: the result in assay [1], in assay [2], in assay [3], in [4], in assay [5] and in assay [8] was inactive. Moreover, the call in assay [13] and in [18] was inactive. Besides, the AC50 in assay [15] is 1.56 µM (active); in [17] it was 5.41 µM (active).
As for `Cc1cnc(C2=NC(C)(C(C)C)C(=O)N2)c(C(=O)O)c1` (stereo unspecified), the result in assay [1], in assay [2], in [3], in assay [5], in assay [7] and in assay [8] was inactive. The molecule was called inactive in [9], in [11], in assay [19], in assay [12], in assay [20] and in assay [13]. Also, the molecule was classed as inactive in [14], in [15], in assay [17] and in [18]. For the same molecule, the AC50 in assay [10] was 50 µM (active).

As usually defined, the AC50 is the midpoint of the concentration-response curve, whichever way the signal moves.
